Test results from the supplement of paper PMC11732987, “Enantioselective OTUD7B fragment discovery through chemoproteomics screening and high-throughput optimisation” (Communications Chemistry, 2025).

Tests used:
Experiment in all cases: log2 ratio of Biotin-Ahx-Ub-VS probe labelling (fragment/DMSO); higher = less target engagement (more negative = stronger competition), active = hit call of the paper (q ≤ 0.05, log2 ratio ≤ -1)
Conditions in all cases: compound concentration: 200 uM; treatment time: 3 h
[1] = molecular target: T1, USP42 (UniProt Q9H9J4)
T1 sequence (whole entry): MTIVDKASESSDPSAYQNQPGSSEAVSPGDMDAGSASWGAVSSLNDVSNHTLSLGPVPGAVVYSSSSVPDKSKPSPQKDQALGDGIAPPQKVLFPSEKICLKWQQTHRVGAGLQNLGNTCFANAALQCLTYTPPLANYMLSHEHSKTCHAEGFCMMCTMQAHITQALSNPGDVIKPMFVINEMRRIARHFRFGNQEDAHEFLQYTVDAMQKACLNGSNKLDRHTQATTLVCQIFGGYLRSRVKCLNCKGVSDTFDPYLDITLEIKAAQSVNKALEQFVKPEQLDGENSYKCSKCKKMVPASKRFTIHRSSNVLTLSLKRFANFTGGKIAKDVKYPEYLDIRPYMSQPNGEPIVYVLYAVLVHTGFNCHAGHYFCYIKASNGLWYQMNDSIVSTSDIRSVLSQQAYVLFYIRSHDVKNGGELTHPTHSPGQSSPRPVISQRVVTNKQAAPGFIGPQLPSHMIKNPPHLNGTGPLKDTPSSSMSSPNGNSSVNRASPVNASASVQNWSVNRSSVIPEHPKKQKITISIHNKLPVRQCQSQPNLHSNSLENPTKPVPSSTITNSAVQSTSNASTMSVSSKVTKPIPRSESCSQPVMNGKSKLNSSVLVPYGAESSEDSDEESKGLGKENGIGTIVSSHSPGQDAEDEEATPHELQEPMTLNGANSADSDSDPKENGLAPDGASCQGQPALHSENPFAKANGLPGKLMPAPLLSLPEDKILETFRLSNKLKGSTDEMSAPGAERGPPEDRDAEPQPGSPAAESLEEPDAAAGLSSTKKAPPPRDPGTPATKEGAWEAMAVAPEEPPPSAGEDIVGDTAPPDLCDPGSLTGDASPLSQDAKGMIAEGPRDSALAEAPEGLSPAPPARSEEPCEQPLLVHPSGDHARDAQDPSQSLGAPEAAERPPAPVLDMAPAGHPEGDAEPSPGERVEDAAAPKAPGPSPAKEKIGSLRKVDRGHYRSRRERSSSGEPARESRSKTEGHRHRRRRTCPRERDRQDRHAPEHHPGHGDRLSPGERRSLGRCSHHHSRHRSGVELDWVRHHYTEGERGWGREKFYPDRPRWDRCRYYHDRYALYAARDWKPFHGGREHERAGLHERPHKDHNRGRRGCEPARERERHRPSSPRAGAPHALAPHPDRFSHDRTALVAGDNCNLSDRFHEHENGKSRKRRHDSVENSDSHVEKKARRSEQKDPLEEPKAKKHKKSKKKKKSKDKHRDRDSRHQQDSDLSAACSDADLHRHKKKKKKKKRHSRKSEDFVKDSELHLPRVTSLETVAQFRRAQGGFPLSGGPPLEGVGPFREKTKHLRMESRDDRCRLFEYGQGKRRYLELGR
In short: (§1)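 Labelled DUBs were enriched with NeutrAvidin, digested with LysC and trypsin, and run by diaPASEF LC-MS/MS. The labelling used Biotin-Ahx-Ub-VS at 0.5 µM final for 1 h on HEK293T lysate (495 µg per sample) previously treated in triplicate with fragment at 200 µM or vehicle for 3 h. Values are average log2 fragment/vehicle ratios by unpaired t-test on global-median-normalised Spectronaut quantities of proteins with ≥2 unique peptides.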

[2] = molecular target: USP46 (UniProt P62068)
Chain of USP46 (P62068 whole entry): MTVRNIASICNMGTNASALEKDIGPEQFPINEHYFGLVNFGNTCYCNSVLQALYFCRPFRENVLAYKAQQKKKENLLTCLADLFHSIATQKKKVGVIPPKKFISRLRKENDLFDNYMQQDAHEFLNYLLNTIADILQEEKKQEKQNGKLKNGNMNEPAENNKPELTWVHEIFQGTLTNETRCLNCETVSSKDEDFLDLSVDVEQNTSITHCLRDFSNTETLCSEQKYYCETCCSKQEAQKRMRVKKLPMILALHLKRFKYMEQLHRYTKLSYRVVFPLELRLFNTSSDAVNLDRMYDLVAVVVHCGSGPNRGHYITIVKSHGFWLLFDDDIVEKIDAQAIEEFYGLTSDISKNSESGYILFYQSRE
In short: as §1

[3] = molecular target: T2, USP47 (UniProt Q96K76)
T2 sequence (whole entry): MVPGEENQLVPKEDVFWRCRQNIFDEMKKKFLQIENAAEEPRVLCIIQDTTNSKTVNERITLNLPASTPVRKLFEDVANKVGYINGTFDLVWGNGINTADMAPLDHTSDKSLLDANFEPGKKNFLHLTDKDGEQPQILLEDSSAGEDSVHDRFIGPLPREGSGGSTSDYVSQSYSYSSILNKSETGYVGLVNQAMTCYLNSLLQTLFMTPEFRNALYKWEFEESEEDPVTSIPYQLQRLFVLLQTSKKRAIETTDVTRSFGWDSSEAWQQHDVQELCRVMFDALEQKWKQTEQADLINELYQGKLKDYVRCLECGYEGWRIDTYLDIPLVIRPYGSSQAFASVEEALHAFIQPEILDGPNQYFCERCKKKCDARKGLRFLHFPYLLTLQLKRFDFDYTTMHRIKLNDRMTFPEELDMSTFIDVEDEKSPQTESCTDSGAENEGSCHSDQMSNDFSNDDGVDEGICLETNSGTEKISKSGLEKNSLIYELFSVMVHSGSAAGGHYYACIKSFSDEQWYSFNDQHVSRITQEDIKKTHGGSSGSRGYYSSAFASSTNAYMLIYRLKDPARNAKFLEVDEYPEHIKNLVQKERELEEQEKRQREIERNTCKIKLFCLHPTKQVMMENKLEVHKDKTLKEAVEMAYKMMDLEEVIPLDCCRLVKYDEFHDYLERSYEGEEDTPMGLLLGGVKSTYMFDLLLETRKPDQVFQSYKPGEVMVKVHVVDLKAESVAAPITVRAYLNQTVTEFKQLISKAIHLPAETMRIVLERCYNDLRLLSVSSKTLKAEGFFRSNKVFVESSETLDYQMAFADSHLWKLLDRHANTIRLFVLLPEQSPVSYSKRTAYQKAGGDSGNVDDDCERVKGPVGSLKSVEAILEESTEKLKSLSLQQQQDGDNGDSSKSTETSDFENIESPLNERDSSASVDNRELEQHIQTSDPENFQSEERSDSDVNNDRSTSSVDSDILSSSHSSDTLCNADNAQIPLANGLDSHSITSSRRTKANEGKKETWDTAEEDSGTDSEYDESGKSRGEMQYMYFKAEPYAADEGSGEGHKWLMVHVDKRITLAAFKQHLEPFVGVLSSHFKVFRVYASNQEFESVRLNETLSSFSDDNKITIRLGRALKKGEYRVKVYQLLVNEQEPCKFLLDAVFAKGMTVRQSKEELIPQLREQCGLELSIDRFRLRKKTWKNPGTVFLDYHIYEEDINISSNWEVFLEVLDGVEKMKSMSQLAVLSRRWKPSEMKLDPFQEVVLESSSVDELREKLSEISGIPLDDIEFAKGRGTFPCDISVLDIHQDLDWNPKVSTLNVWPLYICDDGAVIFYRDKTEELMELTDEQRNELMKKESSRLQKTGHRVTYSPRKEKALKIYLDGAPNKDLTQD
In short: as §1

[4] = molecular target: T3, USP48 (UniProt Q86UV5)
T3 sequence (whole entry): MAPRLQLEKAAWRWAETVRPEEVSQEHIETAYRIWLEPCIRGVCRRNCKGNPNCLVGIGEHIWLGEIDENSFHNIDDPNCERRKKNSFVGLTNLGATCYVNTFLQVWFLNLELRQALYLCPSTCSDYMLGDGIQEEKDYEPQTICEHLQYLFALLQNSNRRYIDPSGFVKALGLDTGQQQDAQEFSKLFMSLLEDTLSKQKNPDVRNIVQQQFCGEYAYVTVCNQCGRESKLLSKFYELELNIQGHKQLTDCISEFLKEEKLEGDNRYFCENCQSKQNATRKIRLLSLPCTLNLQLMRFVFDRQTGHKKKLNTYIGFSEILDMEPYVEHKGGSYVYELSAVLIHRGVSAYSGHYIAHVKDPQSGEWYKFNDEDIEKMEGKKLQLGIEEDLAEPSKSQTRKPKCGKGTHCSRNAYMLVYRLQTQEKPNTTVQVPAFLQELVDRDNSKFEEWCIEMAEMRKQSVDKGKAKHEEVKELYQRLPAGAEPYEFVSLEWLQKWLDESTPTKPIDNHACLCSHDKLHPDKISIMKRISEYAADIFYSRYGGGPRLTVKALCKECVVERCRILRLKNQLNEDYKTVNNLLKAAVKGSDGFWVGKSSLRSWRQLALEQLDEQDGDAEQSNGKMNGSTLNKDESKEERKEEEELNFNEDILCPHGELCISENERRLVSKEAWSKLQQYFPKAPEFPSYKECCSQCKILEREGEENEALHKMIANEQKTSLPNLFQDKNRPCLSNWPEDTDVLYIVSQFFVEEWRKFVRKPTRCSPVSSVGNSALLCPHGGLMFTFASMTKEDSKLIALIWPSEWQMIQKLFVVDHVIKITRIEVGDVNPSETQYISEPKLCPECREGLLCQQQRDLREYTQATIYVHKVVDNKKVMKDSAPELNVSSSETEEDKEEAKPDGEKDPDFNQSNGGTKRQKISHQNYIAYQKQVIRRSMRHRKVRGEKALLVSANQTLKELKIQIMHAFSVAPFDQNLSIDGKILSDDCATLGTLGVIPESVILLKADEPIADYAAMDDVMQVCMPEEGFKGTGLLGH
In short: as §1

[5] = molecular target: T4, USP5 (UniProt P45974)
T4 sequence (whole entry): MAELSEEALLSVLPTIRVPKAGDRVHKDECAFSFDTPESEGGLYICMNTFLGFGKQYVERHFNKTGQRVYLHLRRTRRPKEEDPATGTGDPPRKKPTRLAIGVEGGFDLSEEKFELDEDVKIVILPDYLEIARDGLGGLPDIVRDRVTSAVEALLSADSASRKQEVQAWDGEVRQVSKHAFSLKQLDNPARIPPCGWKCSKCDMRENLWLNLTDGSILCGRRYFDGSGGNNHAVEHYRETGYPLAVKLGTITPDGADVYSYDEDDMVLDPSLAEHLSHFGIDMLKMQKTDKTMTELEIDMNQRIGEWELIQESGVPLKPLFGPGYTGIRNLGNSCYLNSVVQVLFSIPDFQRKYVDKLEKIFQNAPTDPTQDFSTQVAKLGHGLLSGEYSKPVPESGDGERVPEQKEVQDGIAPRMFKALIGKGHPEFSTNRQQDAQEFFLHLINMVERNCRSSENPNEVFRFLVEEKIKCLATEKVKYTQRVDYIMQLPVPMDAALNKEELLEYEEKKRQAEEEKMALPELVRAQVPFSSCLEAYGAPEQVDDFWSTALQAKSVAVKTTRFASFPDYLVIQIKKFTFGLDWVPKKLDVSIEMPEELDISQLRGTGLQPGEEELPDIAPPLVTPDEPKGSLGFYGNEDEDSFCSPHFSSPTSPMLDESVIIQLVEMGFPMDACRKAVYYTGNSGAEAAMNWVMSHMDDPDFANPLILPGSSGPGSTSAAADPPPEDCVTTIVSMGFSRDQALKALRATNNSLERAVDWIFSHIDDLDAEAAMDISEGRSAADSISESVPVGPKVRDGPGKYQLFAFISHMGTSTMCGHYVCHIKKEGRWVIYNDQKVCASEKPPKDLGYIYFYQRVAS
In short: as §1

[6] = molecular target: USP54 (UniProt Q70EL1)
In short: as §1

[7] = molecular target: USP7 (UniProt Q93009)
Chain of USP7 (Q93009 whole entry, looked up): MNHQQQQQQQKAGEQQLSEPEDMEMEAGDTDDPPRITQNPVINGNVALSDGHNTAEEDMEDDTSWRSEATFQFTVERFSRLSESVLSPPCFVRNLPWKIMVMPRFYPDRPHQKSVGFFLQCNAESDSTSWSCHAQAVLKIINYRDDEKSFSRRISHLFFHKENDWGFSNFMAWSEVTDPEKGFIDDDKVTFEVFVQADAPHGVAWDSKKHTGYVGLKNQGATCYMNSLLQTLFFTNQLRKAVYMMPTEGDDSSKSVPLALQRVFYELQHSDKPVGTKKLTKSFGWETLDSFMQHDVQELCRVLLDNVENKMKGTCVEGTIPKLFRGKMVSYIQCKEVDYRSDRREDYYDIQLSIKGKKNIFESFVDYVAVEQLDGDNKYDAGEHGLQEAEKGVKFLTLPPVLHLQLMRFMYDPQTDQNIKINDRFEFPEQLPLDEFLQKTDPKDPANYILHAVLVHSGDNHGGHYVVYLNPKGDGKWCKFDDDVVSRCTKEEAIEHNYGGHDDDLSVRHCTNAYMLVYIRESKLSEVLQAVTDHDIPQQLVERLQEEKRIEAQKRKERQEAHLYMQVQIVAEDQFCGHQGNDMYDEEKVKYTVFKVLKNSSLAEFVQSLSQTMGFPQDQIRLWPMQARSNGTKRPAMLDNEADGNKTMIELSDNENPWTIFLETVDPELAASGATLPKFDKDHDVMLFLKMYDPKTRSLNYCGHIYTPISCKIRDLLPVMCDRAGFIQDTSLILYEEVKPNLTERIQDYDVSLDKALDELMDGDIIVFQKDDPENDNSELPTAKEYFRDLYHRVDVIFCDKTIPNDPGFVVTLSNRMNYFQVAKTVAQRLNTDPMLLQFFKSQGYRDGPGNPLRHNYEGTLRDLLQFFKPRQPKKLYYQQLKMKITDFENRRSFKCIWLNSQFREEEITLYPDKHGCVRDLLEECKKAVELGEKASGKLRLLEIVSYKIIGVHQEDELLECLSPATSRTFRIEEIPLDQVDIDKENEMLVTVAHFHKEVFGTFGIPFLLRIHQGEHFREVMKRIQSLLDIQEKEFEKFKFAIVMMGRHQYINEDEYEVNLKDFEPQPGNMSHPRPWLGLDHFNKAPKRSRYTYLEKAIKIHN
In short: as §1

[8] = molecular target: T5, USP8 (UniProt P40818)
T5 sequence (whole entry): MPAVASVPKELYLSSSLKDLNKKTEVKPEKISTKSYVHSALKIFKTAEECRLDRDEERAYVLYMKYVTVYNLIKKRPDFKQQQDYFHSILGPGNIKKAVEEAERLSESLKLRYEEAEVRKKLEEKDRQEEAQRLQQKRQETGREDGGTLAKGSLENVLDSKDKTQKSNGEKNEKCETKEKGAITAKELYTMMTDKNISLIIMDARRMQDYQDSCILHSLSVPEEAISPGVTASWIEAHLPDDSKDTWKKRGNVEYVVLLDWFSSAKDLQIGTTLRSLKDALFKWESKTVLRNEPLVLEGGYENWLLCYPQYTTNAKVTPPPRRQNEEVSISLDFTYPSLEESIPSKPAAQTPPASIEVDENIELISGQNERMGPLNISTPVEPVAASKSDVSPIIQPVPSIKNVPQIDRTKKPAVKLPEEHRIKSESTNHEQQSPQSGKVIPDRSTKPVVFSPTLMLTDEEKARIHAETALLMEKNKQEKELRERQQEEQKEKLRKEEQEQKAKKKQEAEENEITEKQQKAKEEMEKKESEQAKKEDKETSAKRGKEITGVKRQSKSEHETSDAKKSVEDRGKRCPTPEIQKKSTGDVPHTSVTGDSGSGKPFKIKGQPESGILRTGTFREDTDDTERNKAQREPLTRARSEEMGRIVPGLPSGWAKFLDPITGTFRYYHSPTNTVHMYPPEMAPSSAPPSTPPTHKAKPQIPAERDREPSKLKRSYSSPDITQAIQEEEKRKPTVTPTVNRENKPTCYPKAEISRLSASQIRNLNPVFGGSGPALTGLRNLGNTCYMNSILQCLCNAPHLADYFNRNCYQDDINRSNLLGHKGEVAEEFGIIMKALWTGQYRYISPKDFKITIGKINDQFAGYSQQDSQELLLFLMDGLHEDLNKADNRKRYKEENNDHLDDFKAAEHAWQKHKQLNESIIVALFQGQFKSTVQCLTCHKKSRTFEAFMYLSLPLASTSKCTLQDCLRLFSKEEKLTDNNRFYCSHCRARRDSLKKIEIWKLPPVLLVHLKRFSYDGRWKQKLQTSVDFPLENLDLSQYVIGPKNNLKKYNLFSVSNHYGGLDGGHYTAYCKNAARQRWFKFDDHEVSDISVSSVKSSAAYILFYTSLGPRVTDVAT
In short: as §1

[9] = molecular target: USP9X (UniProt Q93008)
Chain of USP9X (Q93008 whole entry): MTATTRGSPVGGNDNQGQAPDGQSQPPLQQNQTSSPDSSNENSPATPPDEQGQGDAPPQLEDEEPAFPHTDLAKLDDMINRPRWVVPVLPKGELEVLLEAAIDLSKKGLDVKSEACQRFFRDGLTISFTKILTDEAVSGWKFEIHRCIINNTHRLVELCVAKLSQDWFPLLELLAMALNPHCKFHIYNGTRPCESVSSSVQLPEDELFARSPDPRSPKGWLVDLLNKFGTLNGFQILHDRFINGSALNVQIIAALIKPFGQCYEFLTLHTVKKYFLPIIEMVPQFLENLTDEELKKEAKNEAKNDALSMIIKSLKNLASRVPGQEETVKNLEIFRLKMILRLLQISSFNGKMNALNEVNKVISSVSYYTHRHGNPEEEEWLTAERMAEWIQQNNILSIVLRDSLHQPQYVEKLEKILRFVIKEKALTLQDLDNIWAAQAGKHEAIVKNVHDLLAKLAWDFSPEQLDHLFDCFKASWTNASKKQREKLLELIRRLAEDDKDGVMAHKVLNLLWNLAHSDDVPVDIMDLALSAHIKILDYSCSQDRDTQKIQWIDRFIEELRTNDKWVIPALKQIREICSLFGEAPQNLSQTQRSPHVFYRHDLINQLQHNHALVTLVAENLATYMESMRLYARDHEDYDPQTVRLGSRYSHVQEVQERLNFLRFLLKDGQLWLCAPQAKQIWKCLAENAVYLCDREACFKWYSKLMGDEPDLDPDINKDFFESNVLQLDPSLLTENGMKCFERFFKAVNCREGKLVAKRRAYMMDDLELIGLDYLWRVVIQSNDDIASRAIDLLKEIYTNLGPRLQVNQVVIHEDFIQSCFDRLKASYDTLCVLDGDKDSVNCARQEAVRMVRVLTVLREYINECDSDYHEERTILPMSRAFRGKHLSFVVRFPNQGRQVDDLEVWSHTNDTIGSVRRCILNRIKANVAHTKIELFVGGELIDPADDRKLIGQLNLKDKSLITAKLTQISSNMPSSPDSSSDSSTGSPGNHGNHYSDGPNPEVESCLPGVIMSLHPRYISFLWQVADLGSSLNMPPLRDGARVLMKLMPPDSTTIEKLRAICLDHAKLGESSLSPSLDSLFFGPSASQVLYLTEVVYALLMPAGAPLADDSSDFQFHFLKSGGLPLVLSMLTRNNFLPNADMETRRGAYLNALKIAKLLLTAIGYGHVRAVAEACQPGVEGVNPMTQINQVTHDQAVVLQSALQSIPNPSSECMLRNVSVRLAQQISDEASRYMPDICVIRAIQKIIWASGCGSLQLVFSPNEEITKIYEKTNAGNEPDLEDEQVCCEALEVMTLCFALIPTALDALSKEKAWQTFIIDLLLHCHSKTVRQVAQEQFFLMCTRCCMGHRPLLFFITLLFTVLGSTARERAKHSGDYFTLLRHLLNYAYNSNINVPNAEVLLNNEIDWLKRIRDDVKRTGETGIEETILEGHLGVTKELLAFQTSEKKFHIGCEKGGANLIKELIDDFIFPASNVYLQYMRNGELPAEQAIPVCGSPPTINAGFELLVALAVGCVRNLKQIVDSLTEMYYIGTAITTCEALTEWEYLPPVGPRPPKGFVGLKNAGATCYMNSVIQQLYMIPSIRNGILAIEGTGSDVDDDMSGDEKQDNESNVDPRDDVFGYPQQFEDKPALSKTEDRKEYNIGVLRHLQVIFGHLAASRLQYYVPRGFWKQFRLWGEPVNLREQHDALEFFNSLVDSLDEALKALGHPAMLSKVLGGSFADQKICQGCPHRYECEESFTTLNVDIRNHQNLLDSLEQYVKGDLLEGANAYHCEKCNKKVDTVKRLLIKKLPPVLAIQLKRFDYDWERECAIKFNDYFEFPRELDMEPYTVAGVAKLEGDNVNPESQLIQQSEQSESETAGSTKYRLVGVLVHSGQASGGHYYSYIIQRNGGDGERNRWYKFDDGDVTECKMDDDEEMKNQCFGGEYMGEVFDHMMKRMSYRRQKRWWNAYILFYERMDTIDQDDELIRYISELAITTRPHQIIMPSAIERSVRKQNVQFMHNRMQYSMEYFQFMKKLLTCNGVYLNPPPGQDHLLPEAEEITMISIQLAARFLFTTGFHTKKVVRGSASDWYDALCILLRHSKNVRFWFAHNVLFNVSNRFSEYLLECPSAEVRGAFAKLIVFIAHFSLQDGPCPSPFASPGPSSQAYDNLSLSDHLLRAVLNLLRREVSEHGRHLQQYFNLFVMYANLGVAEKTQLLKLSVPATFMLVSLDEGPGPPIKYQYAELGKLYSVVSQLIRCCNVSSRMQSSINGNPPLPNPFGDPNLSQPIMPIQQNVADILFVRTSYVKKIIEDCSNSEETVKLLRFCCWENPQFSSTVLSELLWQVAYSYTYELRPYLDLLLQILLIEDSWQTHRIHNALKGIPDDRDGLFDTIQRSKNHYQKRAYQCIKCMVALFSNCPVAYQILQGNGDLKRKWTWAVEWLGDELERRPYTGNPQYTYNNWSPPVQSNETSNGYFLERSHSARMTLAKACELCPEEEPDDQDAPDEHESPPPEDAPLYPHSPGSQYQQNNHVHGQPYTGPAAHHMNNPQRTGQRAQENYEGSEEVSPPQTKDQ
In short: as §1

[10] = molecular target: UniProt O00487
Chain of UniProt O00487 (O00487 whole entry): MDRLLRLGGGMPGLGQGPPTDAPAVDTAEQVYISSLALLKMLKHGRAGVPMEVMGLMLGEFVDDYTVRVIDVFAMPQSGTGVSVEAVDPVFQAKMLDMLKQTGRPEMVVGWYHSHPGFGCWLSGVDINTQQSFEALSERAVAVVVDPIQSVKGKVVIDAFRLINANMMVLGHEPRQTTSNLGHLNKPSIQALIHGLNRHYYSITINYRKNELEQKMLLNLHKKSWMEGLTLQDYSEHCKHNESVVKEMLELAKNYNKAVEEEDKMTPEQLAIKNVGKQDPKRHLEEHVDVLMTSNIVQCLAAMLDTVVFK
In short: as §1

Measured: log2 ratio of Biotin-Ahx-Ub-VS probe labelling

Cc1cccn2cc(CCNC(=O)CCl)nc12.Cl
inactive: [1] 0.274 | [2] -0.16 | [3] 0.127 | [4] -0.182 | [5] -0.331 | [6] 0.0379 | [7] -0.51 | [8] -0.181 | [9] -0.145 | [10] -0.197
